The values below come from PubChem BioAssay AID540333 (Southern Research Specialized Biocontainment Screening …, 2011).

Hit rate of the full screen: of about 10,000 compounds, about 320 (3.2%) were called active. The full list was thinned out, with actives kept by preference. A number with no mark means an inactive call. Rule as the data show it: active = CPE inhibition mostly above about 9.1% (no sharp cut-off); inactive = mostly below about 7.2%.

The nature of the test: Dengue virus cytopathic effect inhibitors, cell-based, CPE readout, HTS (AID 540333). As to conditions: Dengue virus CPE inhibition in host cells, at 20 µM; hits give high values. A general note: Damage to the host cells serves as the signal in cytopathic effect assays.
Take `COc1cc2c(cc1OC)CN(c1nc(CN3CCOCC3)nc3sc4c(c13)CCC(C)C4)CC2` (stereo not given): the CPE inhibition result is “inactive”.

As to `COCCCN(C(=S)Nc1c(C)cc(C)cc1C)C(C)c1ccncc1` (stereo not given), the CPE inhibition was 0.045%.

Take `COc1ccc(CCN2C(=O)NC(NC(C)=O)(C(F)(F)F)C2=O)cc1OC` (stereo not given): the CPE inhibition is 0.945%.

On to `CCOc1cc(/C=C(\C#N)C(N)=O)ccc1OS(=O)(=O)c1ccccc1`, for which the CPE inhibition is 0.64%.

For `CC(=O)c1cc(-c2ccccc2)n(CC(=O)Nc2cccc(C)c2C)c1C`, the CPE inhibition is 0.49%.

For the compound `O=C(CSCc1ccccc1)Nc1ccc(F)c(F)c1`, the CPE inhibition result was “inactive”.

Consider `CCOC(=O)[C@H]1[C@H]2COc3ccc(Cl)cc3[C@@H]2N2C(=O)c3cc(F)c(F)cc3NC(=O)[C@@]12C`, for which the CPE inhibition is 18% (active).

As to `O=C(C[n+]1cc(-c2ccc(Cl)c(Cl)c2)n2c1CCC2)N1c2ccccc2Sc2ccccc21`, the CPE inhibition is 15.1% (active).

Consider `O=c1[nH]cnc2c1c(-c1ccccc1)cn2-c1ccc(Br)cc1`, for which the CPE inhibition is 11.8% (active).

On to `Cc1cc(C)cc(-n2c(SCC(=O)Nc3cccc(S(=O)(=O)NC4=NCCCCC4)c3)nc3ccccc3c2=O)c1`, for which the CPE inhibition was 0.54%.

For `Fc1cccc2sc(Nc3nc4cc5c(cc4s3)OCO5)nc12`, the CPE inhibition is 13.5% (active).

Consider `CS(=O)(=O)N1CCN(c2ccc([N+](=O)[O-])c(NCc3ccc(Cl)cc3)c2)CC1`, for which the CPE inhibition is 1.16%.

With `CC/C(=N\N=C1\SC(C)C(=O)N1Cc1ccco1)c1ccccc1` (stereo not given), the CPE inhibition is 22.7% (active).

On to `CCCN1C(=O)/C(=N\OCC(=O)Nc2ccc(C(C)C)cc2)c2ccccc21`, for which the CPE inhibition was 8.8%.

Consider `CS/C(=N\S(=O)(=O)c1cccs1)Nc1cccc(Cl)c1C`, for which the CPE inhibition result was “inactive”.

As for `CCOc1ccc(/C=C2\SC(N3CCc4ccccc4C3)=NC2=O)cc1`, the CPE inhibition was 17.6% (active).

Turning to `CCn1c(COc2ccc(Cl)cc2)nnc1SC1CCc2ccccc2C1=O` (stereo not given), the CPE inhibition was 1.03%.

`S=C(N/N=C/c1ccc(Cl)cc1)N1CCOCC1`: the CPE inhibition result is “inactive”.

On to `CN(CC(=O)Nc1ccc(S(=O)(=O)N2CCCC2)cc1)Cc1ccc(Cl)cc1Cl`, for which the CPE inhibition is 13.3% (active).

As for `Cc1ccc(NC(=O)CSc2ccccc2NC(=O)c2ccccc2Cl)cc1Cl`, the CPE inhibition is 9.34%.

For the compound `CC(NC(=S)N1CCOCC1)c1ccccc1` (stereo not given), the CPE inhibition entry is “inactive”.

On to `CC(C)C(=O)NC(=S)Nc1nnn(C)n1`, for which the CPE inhibition result is “inactive”.

Consider `Cc1cccc(NC(=O)CN2C(=O)N/C(=C/c3cc(C)n(-c4ccncc4)c3C)C2=O)c1`, for which the CPE inhibition entry was “inactive”.

On to `CCOC(=O)c1c(C)[nH]c(C)c1C(=O)COC(=O)/C=C/c1ccc(OC(F)F)cc1`, for which the CPE inhibition is 10.1% (active).

As for `O=C1[C@H]2[C@@H](c3ccc(Cl)cc3)N3C(=O)N(c4cccc(Cl)c4)C(=O)[C@@]3(Cc3ccccc3)[C@H]2C(=O)N1C1CCCCC1`, the CPE inhibition was 15.5% (active).

Turning to `COc1ccc(C2CC(c3ccccc3)=NN2C(=O)CSc2ncccn2)cc1` (stereo not given), the CPE inhibition was 0.205%.

For `CC(=O)Oc1ccccc1C1=NN(C(=O)/C=C/c2ccccc2)C(c2ccccc2)C1` (stereo not given), the CPE inhibition is 8.09%.

Turning to `O=C(NCc1nnc(SCc2ccc(C(F)(F)F)cc2)n1-c1ccccc1)C12CC3CC(CC(C3)C1)C2`, the CPE inhibition is 9.12% (active).

As for `COc1cc(C(=O)NC(=S)N(CCc2ccccc2)CCc2ccccc2)cc(OC)c1OC`, the CPE inhibition entry is “inactive”.

Turning to `Cc1ccc(C)c(NC(=O)CSc2nnc(-c3n[nH]c4ccccc34)o2)c1`, the CPE inhibition was 0.235%.

`O=C(O)c1ccc(NC(=O)c2cccc(N3C(=O)C4C5CCC(C5)C4C3=O)c2)cc1` (stereo not given): the CPE inhibition is 1.22%.

As to `COc1ccc(CCNC(=O)c2ccccc2N(C)S(=O)(=O)c2ccccc2)cc1`, the CPE inhibition result was “inactive”.

Regarding `COC(=O)c1ccc(C(=O)NC(=S)Nc2nc3c(s2)CCCC3)cc1`, the CPE inhibition is 0.85%.

With `COc1ccc(-c2cc(C(=O)OCC(=O)Nc3ccc4c(c3)OCO4)c3ccccc3n2)cc1`, the CPE inhibition is 0.175%.

Turning to `O=C(C1=NN[C@@H]2C(=O)N(c3cccc(C(F)(F)F)c3)C(=O)[C@H]12)C(c1ccccc1)c1ccccc1`, the CPE inhibition is 0.31%.

With `Cc1ccccc1OCC(=O)N1N=C(c2cccnc2)CC1(O)C(F)(F)F` (stereo not given), the CPE inhibition result is “inactive”.

Consider `C/C(=N\Nc1ncc(Cl)cc1Cl)c1ccc(S(=O)(=O)NCc2ccco2)cc1`, for which the CPE inhibition entry was “inactive”.

On to `CCOC(=O)N(NC(=O)C(O)(c1ccccc1)c1ccccc1)c1ccccc1`, for which the CPE inhibition is 2.6%.

In the case of `Cc1ccc(-c2nc(N)sc2CC(=O)OCC(=O)NC2CCCC(C)C2C)cc1` (stereo not given), the CPE inhibition was 0.74%.

As to `Cc1ccc(NC(=O)c2cncc(Br)c2)cc1S(=O)(=O)N(C)C`, the CPE inhibition entry was “inactive”.

Take `CC(C)CCNC(=O)c1onc(CSc2ccccn2)c1C(=O)NCCC(C)C`: the CPE inhibition was 25.9% (active).

With `CCOC(=O)c1c(C)nc2ccc(Cl)cc2c1-c1ccccc1`, the CPE inhibition was 0.765%.

`CC(C)CC(=O)NC(Nc1ccc([N+](=O)[O-])cc1)C(Cl)(Cl)Cl` (stereo not given): the CPE inhibition was 6.29%.

For the compound `COc1cc2cc(CCOC(=O)c3ccco3)oc(=O)c2cc1OC`, the CPE inhibition is 0.275%.

In the case of `CCOC(=O)C1=C(C)N(Cc2ccccc2)C(=O)NC1c1ccccc1OS(=O)(=O)c1ccccc1[N+](=O)[O-]` (stereo not given), the CPE inhibition was 14.2% (active).

Turning to `CCOC(=O)CC1C(=O)NCCN1C(=S)Nc1ccccc1` (stereo not given), the CPE inhibition was 0.585%.

Turning to `CC1CC(C)CN(C(=O)C(NS(=O)(=O)c2ccc(Br)s2)c2ccccc2)C1` (stereo not given), the CPE inhibition is 24.6% (active).

As for `CCn1c(SCC(=O)N2c3ccccc3CCc3ccccc32)nnc1-c1ccc(OC)cc1`, the CPE inhibition is 1.05%.

Regarding `CCCOC(=O)c1ccc(NC(=O)C(CC)CC)cc1`, the CPE inhibition result was “inactive”.

Regarding `COCc1nnc(NC(=O)c2cc(OC)c(OC)cc2[N+](=O)[O-])s1`, the CPE inhibition is 0.875%.

As to `Cc1cccc(C)c1-n1c(C)cc(/C=N\NC(=O)CC(=O)NC2CCCCC2)c1C`, the CPE inhibition was 0.17%.

Consider `COC(=O)c1c(NC(C)=O)sc2c1CCCCC2`, for which the CPE inhibition was 0.285%.

With `CCn1cc(CNC(=O)c2cccc([N+](=O)[O-])c2)c(C)n1`, the CPE inhibition was 0.4%.

Turning to `CCOC(=O)[C@H]1[C@H]2COc3ccccc3[C@@H]2N2C(=O)c3ccc(C)cc3NC(=O)[C@@]12C`, the CPE inhibition entry was “inactive”.

For the compound `Cc1ccc(S(=O)(=O)c2cc(OC(=O)c3ccco3)ccc2OC(=O)c2ccco2)cc1`, the CPE inhibition was 0.235%.

With `CC(=O)NS(=O)(=O)c1cccnc1Nc1cccc(Cl)c1C`, the CPE inhibition was 1.49%.

For the compound `COC(=O)Nc1nnc(/C=C/c2ccc(OC)cc2)s1`, the CPE inhibition is 6.99%.

Regarding `COc1ccc(CN(C)C2c3ccccc3-c3ccccc32)cc1`, the CPE inhibition is 1.16%.

As to `COc1cccc(C2C(C#N)=C(N)Oc3cc(N)ccc32)c1OC` (stereo not given), the CPE inhibition entry was “inactive”.

Consider `O=C(Nc1ccc(F)cc1)c1ccccc1Oc1ccc(C(F)(F)F)cc1[N+](=O)[O-]`, for which the CPE inhibition is 9.71%.
